# Test results: the supplement of paper PMC3334620
# Over roughly 33,000 sequences, “E-score (-0.5 to 0.5)” has its median near -0.011; the highest 2% begin near 0.28. The sample holds the highest values, similar sequences and a random draw of the others, so the mix is not that of the screen.
# Molecular target: T1, Gcr1 (UniProt P07261)
# T1 sequence: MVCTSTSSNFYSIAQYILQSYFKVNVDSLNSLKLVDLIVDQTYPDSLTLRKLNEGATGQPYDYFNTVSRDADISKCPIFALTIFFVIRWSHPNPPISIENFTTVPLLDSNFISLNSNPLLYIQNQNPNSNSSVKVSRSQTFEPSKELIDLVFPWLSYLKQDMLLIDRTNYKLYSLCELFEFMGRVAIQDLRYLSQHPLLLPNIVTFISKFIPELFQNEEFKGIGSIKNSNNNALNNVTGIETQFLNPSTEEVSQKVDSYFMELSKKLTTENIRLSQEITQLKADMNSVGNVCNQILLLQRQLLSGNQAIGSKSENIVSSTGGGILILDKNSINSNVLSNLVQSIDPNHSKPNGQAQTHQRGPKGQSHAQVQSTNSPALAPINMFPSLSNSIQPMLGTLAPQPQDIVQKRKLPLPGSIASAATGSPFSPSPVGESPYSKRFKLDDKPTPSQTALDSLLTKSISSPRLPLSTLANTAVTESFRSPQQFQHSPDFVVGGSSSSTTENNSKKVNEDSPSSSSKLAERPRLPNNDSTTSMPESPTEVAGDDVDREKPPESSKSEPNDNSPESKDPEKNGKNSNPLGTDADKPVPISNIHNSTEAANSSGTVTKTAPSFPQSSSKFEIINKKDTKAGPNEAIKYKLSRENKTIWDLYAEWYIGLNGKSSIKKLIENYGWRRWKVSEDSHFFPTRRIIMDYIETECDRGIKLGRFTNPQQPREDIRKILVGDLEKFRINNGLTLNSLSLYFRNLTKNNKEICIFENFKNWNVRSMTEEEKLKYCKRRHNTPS
# Test: PBM E-score (8-mer binding enrichment) (E-score (-0.5 to 0.5)); higher = stronger / more preferred TF binding
# Details: protein concentration: 100 nM; construct: GST-full length
# Method: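 Universal 'all 10-mer' protein binding microarrays (Agilent AMADID 015681) probed with GST-tagged S. cerevisiae TFs (full-length or DBD) made by in vitro transcription/translation (PURExpress), about 100-200 nM. Bound TF was detected with fluorescent anti-GST. Each ungapped 8-mer (which stands for itself and its reverse complement) is scored by the PBM enrichment score (E-score), a modified Wilcoxon-Mann-Whitney statistic from -0.5 to +0.5, computed with the Universal PBM Analysis Suite. Scale: above 0.35 generally sequence-specific binding.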
row,Sequence,PBM E-score
1,CAAGACGC,0.238
2,GAGGAAGC,0.391
3,AGCAGCTC,0.16
4,CAAGCTGA,-0.139
5,ATTTTGGG,0.274
6,AGGGCGCG,0.194
7,CCATAGGC,-0.00913
8,AGAGTCCC,0.0617
9,CATAACCC,-0.121
10,GGGTTGCA,-0.0951
11,GCAGTGGA,0.11
12,CTTCCTTA,0.153
13,ATGGAAGG,-0.201
14,CTGGAAAA,-0.00671
15,TATCCTGA,0.156
16,CAAACTGA,0.105
17,CAACTTAC,-0.127
18,CGGCAACC,0.29
19,TAGCCTGA,-0.232
20,ATCCTGTA,0.28
21,AAAAGAGC,-0.0507
22,ATGGAAGC,0.344
23,GGCAACCC,0.176
24,CCCTACTA,0.0892
25,GGGAGCCC,0.226

row,Sequence,PBM E-score
1,GCAATCGC,-0.113
2,AACTACTC,0.0802
3,CGGAGCAG,0.0182
4,TTATGGAA,0.163
5,CCACTAAC,0.21
6,ACATCCGA,-0.104
7,CGAATGGC,0.137
8,ATTAGGCC,-0.116
9,GAGCACAC,-0.271
10,AAAGCCCC,-0.121
11,ATGGCGTC,0.319
12,CGGGATTA,-0.0698
13,ACTTTGCA,-0.0113
14,CAGCATCG,0.0157
15,ATCATAGG,0.0674
16,CAGGAATC,0.394
17,AGTCTATG,-0.147
18,CGCTCGAC,-0.094
19,AAGCTTCG,0.129
20,CTTTGGAA,0.282
21,GCTATTGA,-0.21
22,GTGCACTA,-0.146
23,AAGCACCC,0.283
24,GGTCGGAC,-0.206
25,AATTCCTA,0.0723

row,Sequence,PBM E-score
1,AAGAAGAG,0.237
2,ATGGCTGC,0.168
3,AGGCGCCC,0.384
4,AACACCTT,-0.0171
5,CTACTATA,0.282
6,AAATTTTG,0.088
7,AGGGCTTA,-0.262
8,GCCTCTAA,0.265
9,GCGGCGAC,0.148
10,GCACCAAC,0.197
11,GTAGCTGA,-0.023
12,TACAGGAA,0.394
13,CTAGCCAC,-0.154
14,ACACTAAG,-0.00776
15,GAGTGGAC,-0.0196
16,ATAATGGA,0.196
17,ACGCCGGA,0.0899
18,CGGCAGCA,-0.0108
19,CATCCTGA,0.292
20,GCTTCTCC,0.27
21,AGGATTCA,-0.164
22,CCCAGAAG,0.233
23,CGCTGCCG,0.175
24,AGGTATCA,0.0276
25,AGGGCTTC,0.339

row,Sequence,PBM E-score
1,CGGAGTCA,-0.00995
2,AGACCTCC,-0.282
3,AAGGAAGG,-0.0778
4,TAACCTGA,-0.2
5,GCACCTGA,0.0656
6,ACGAAGCA,-0.12
7,GAGTGGCA,-0.0587
8,ATACTGGA,0.373
9,AGATACCA,0.246
10,GCAGCTAA,0.329
11,GCTGTAGA,-0.0143
12,TCAGCTGA,-0.106
13,AGGGAAGA,-0.198
14,GACCATCC,-0.0793
15,CCCGTTAG,0.0113
16,ATAAGTGA,-0.119
17,ATGGAACA,-0.0319
18,GAGAAGCC,0.395
19,AGCATCCG,0.372
20,CCAGCTGC,0.218
21,ATAGAGGA,0.346
22,CAAGAAAA,0.248
23,AACATCCA,0.193
24,CATCGACG,-0.0993
25,GATCCCCA,0.28

row,Sequence,PBM E-score
1,CGGATTCA,-0.0182
2,ACCGAACG,0.0306
3,ACCAGCTC,-0.149
4,ACCTGTAA,-0.0579
5,TAGGCGCA,0.225
6,CATGGAAG,-0.0984
7,CATAGACG,0.0886
8,ATGGGTGG,-0.0217
9,CTGGAAGC,0.45
10,ATTGTGAG,-0.17
11,ATGCTGGA,0.0516
12,CAAGCTGC,0.149
13,AATTGTCT,-0.147
14,AGAATTCC,0.164
15,CTGGATTA,0.246
16,AGAGCCAA,-0.13
17,GCATCCTA,0.4
18,CTTTCGAA,-0.0912
19,AATTCCCC,0.0615
20,GTGATCCA,-0.0936
21,CACGCTGC,0.236
22,ACAGCGTC,-0.0458
23,CGTAAGAA,-0.113
24,CAGGCAGA,-0.0141
25,GCGATCCC,0.0838

row,Sequence,PBM E-score
1,ATAGTGGG,0.308
2,AAGGAAGC,0.452
3,CCAGTAAG,0.222
4,GGAAGCTA,0.457
5,GACTGGAC,0.0539
6,CCCTGTAG,0.107
7,AATCAGAC,0.0464
8,GATGAGAA,-0.138
9,GCCGAATA,0.2
10,AATACAAT,-0.0331
11,CCTCGAGC,-0.102
12,ATCGGATA,0.0757
13,AGATAACA,-0.0519
14,GATAGGAA,0.208
15,GAACAACC,-0.0951
16,AGTCGGAC,-0.093
17,ATTGGAAC,0.221
18,AAAATTGC,-0.203
19,AACTGATC,-0.114
20,GGGCGCAC,-0.138
21,CCCTTCCA,-0.0993
22,AAAGCTAA,-0.0138
23,GCAGGGGA,-0.102
24,CTCGGCGC,0.159
25,GCGAAGAC,-0.133

row,Sequence,PBM E-score
1,ACACCCAC,0.0847
2,CCGAAGCC,0.136
3,CGAGGGGC,0.0171
4,AAAATGCG,0.143
5,CCTGCGTA,0.0119
6,CGCTTCTA,0.259
7,AGCAGCTG,0.311
8,GATGGAAA,0.029
9,GCACCCCA,0.241
10,ACACGCAC,0.0159
11,CGCTGCTA,0.155
12,GATGGGAA,0.123
13,AGCTGCCA,0.385
14,TGACGCCA,-0.0776
15,GCGCCCAC,0.317
16,CAGCTTCG,0.328
17,GGCACCCA,0.381
18,CTTTAGGA,0.249
19,CCAGCAGC,0.272
20,AACCCGGG,0.0515
21,GCAGAGAA,-0.0151
22,AGGGGAAT,0.341
23,ACAGGACG,0.26
24,GTATCCCA,0.339
25,AATCTCGC,-0.0134

row,Sequence,PBM E-score
1,TGCAACCA,0.261
2,CCGGATCC,0.279
3,AGCGTCCT,0.426
4,TGCGCCCA,0.0933
5,ACGGAACC,0.0697
6,CGGCACCA,0.245
7,CGGAACGA,0.0962
8,CAGTACCA,0.0486
9,ACCGGATA,0.00906
10,ATAGATTC,0.114
11,TAGAACCA,0.0906
12,TAATAGGA,0.278
13,GGATACCA,0.33
14,TCCTCTAA,0.282
15,ATAGCTTC,0.249
16,CCCACTCC,0.0066
17,ATGCGCTC,0.0347
18,GATAACCC,-0.017
19,AAAATGGG,0.29
20,GTTACCCA,-0.141
21,GCCAGAAA,0.236
22,AGTCCAAA,-0.0142
23,CACCAGTC,-0.02
24,CGGCTGCC,0.376
25,AAACCTAA,0.0813

row,Sequence,PBM E-score
1,GAAGCACA,0.117
2,AAGATGCT,0.288
3,AGATTCCG,0.284
4,CAGTCTAC,-0.0756
5,CGTTCCAC,0.0103
6,CCGGATGA,0.112
7,ATGGCAGC,0.0656
8,CCACCCAC,-0.0236
9,ATACTGGC,0.161
10,ACGTTGCA,-0.015
11,CGCGAGTC,-0.109
12,CAAAGGCG,-0.134
13,AGCAGCTA,0.273
14,CGGGCACG,0.107
15,CGATAGAG,-0.0218
16,AATACTGG,0.369
17,ACCAGCCT,0.0001
18,GGCACCCC,0.322
19,GAGTCCCA,0.313
